Measured values as given in ChEMBL document CHEMBL3433997, “St. Jude Leishmania screening dataset” (2016).
Values joined by “and” are separate entries in the source; they are usually repeats but may differ in a detail not shown here. Identical values can stand only once.

Tests used:
Assay type in all cases: functional
[1] = biological target: Solute carrier family 2, facilitated glucose transporter member 1 (Homo sapiens) (UniProt P11166); experiment: ST_JUDE_LEISH: Cytotoxicity at 2uM final concentration against transgenic Leishmania Mexicana promastigotes LmGLUT1 that are glucose transport deficient and complemented with the human glucose transporter GLUT1. Activity is measured by DNA content using SYBR green in vitro
Sequence of Solute carrier family 2, facilitated glucose transporter member 1 (Homo sapiens) (P11166 whole entry): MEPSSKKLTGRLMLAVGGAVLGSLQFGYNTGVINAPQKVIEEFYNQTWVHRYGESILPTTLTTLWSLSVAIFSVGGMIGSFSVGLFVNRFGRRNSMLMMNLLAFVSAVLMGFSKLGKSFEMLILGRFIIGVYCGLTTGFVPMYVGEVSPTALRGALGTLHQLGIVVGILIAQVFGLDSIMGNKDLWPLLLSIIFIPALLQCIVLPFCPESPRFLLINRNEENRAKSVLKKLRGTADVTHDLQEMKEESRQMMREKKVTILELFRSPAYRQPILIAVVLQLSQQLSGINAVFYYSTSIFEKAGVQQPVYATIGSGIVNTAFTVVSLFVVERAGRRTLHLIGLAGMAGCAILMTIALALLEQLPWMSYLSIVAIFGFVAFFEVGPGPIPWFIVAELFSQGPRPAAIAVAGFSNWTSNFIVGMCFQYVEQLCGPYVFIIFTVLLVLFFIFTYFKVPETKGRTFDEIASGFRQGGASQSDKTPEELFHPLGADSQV

[2] = biological target: Hexose transporter 1 (Plasmodium falciparum) (UniProt O97467); experiment: ST_JUDE_LEISH: Cytotoxicity at 2uM final concentration against transgenic Leishmania Mexicana promastigotes LmPfHT that are glucose transport deficient and complemented with the Plasmodium falciparum hexose transporter. Activity is measured by DNA content using SYBR green in vitro
[3] = biological target: Glucose transporter (Leishmania mexicana) (UniProt O61059); experiment: ST_JUDE_LEISH: Cytotoxicity at 2uM final concentration against transgenic Leishmania Mexicana promastigotes LmGT2 that are glucose transport deficient and complemented with the L. Mexicana glucose transporter 2. Activity is measured by DNA content using SYBR green in vitro

**Q.** Which inhibition [1] does the source give for `CCCCCCCCNCC(O)c1ccc(Cl)c(Cl)c1` (centres undefined) here?
**A.** 2.51%

**Q.** What about the inhibition [2] of the same molecule?
**A.** 3.44%

**Q.** What about the inhibition [3] of the same molecule?
**A.** 1.24%

**Q.** What does the source list for `Cc1c2ccncc2c(C)c2c1[nH]c1ccccc12`?
**A.** inhibition [1]: 17.5%; inhibition [2]: 20.9%; inhibition [3]: 14.7%

**Q.** `COCCNCc1cccc(-c2ccccc2CN(C(=O)Nc2ccccc2)C2CCN(Cc3ccccc3)CC2)c1` was tested. Which inhibition [1] did it give?
**A.** -0.65%

**Q.** What about the inhibition [2] of the same molecule?
**A.** -2.21%

**Q.** What about the inhibition [3] of the same molecule?
**A.** 4.23%

**Q.** What does the source list for `CS(=O)(=O)Nc1ccc2c(C3CCN(CC4CCN(C(=O)/C=C/c5ccc(Cl)c(Cl)c5)CC4)CC3)c[nH]c2c1`?
**A.** inhibition [1]: -0.41%; inhibition [2]: 0.85%; inhibition [3]: -2.09%

**Q.** Which inhibition [1] does the source give for `CNCC(O)c1cc(Cl)c(Cl)cc1C` (centres undefined) here?
**A.** 1.72%

**Q.** And the inhibition [2]?
**A.** 0.44%

**Q.** And the inhibition [3]?
**A.** -1.56%

**Q.** How did the inhibition [1] turn out when `O=C(/C=C/c1ccc(Cl)c(Cl)c1)N1CCC(CN2CCC(c3c(Br)[nH]c4ccccc34)CC2)CC1` was run?
**A.** 2.44%

**Q.** What about the inhibition [2] of the same molecule?
**A.** 0.45%

**Q.** And the inhibition [3]?
**A.** 0.55%

**Q.** Which results are given for `Cc1cc(C)c(CC(C)NCC(O)c2cccc(C(F)(F)F)c2)c(C)c1` (centres undefined)?
**A.** inhibition [1]: 2.03%; inhibition [2]: -0.06%; inhibition [3]: -1.18%

**Q.** How did the inhibition [1] turn out when `CC[C@H]1CN2CC[C@@H]1C[C@H]2[C@H](O)c1cc(N2CCC(O)CC2)nc2ccc(OC)cc12` was run?
**A.** -1.16%

**Q.** What about the inhibition [2] of the same molecule?
**A.** -0.97%

**Q.** And the inhibition [3]?
**A.** -0.9%

**Q.** `O=C(Nc1ccc(Cl)c(Cl)c1)N1CCC(CN2CCC(c3c[nH]c4ccccc34)CC2)CC1` was tested. Which inhibition [1] did it give?
**A.** 6.13%

**Q.** And the inhibition [2]?
**A.** 5.01%

**Q.** What about the inhibition [3] of the same molecule?
**A.** 4.11%

**Q.** `Cc1ccc(CC(C)NCC(O)c2cccc(C(F)(F)F)c2)cc1` (centres undefined) was tested. Which inhibition [1] did it give?
**A.** 1.64% and 2.89%

**Q.** What about the inhibition [2] of the same molecule?
**A.** 4.33% and 0.46%

**Q.** What about the inhibition [3] of the same molecule?
**A.** 1.68% and 0.49%

**Q.** Which inhibition [1] does the source give for `CNC(=O)c1ccc2[nH]cc(C3CCN(CC4CCN(C(=O)/C=C/c5ccc(Cl)c(Cl)c5)CC4)CC3)c2c1` here?
**A.** 1.1%

**Q.** What about the inhibition [2] of the same molecule?
**A.** -0.15%

**Q.** And the inhibition [3]?
**A.** 0.08%

**Q.** For `C1=C(c2c[nH]c3ccccc23)CCN(Cc2ccccc2)C1`, which inhibition [1] is on record?
**A.** 1.51%

**Q.** What about the inhibition [2] of the same molecule?
**A.** 0.32%

**Q.** And the inhibition [3]?
**A.** -0.23%

**Q.** Which inhibition [1] does the source give for `Cc1ccc2[nH]cc(C3CCN(CC4CCC(NC(=O)/C=C/c5ccc(Cl)c(Cl)c5)CC4)CC3)c2c1` (centres undefined) here?
**A.** 4.11% and 12%

**Q.** What about the inhibition [2] of the same molecule?
**A.** 3.18% and 11.1%

**Q.** What about the inhibition [3] of the same molecule?
**A.** -1.76% and 10.5%

**Q.** Which results are given for `CC[C@@]1(O)C(=O)OCc2c1cc1n(c2=O)Cc2c-1nc1cc3c(cc1c2CN1CCOCC1)OCO3`?
**A.** inhibition [1]: 51.3%; inhibition [2]: 76.7%; inhibition [3]: 71.6%

**Q.** How did the inhibition [1] turn out when `CN(c1cc(NC(=O)c2ccc(F)cc2)ccn1)C1CCN(Cc2cccc(C#N)c2)CC1` was run?
**A.** 3.24%

**Q.** What about the inhibition [2] of the same molecule?
**A.** -2.19%

**Q.** And the inhibition [3]?
**A.** 5.14%

**Q.** How did the inhibition [1] turn out when `C/C=C1\CN2CC[C@H]1C[C@H]2[C@H](O)c1ccnc2ccc(O)cc12` was run?
**A.** -0.15%

**Q.** And the inhibition [2]?
**A.** -0.16%

**Q.** What about the inhibition [3] of the same molecule?
**A.** 0.93%

**Q.** With `CCCCCCC(C)c1cc(O)c2c(c1)OC(C)(C)c1ccncc1-2` (centres undefined) as the molecule, how does the inhibition [1] read?
**A.** 1.12%

**Q.** What about the inhibition [2] of the same molecule?
**A.** 0.89%

**Q.** And the inhibition [3]?
**A.** -1.19%

**Q.** `O=C(NC1CCC(CN2CCC(c3c[nH]c4ccccc34)CC2)CC1)c1cc(-c2ccccc2Cl)oc1C(F)(F)F` (centres undefined) was tested. Which inhibition [1] did it give?
**A.** 0.8%

**Q.** What about the inhibition [2] of the same molecule?
**A.** 1.05%

**Q.** And the inhibition [3]?
**A.** 0.55%

**Q.** Which inhibition [1] does the source give for `COc1ccc(C(=O)c2ccc3[nH]cc(C4=CCN(C)CC4)c3c2)cc1` here?
**A.** -0.74%

**Q.** What about the inhibition [2] of the same molecule?
**A.** -1.41%

**Q.** And the inhibition [3]?
**A.** 0.07%

**Q.** For `O=C(NC1CCC(CN2CCC(c3c[nH]c4ccccc34)CC2)CC1)c1csc(-c2ccc(C(F)(F)F)cc2Cl)n1` (centres undefined), which inhibition [1] is on record?
**A.** 10.1%

**Q.** What about the inhibition [2] of the same molecule?
**A.** 9.77%

**Q.** And the inhibition [3]?
**A.** 10.2%

**Q.** With `CSc1ccc(C[C@@H](C)NC[C@H](O)c2cccc(Cl)c2)cc1` as the molecule, how does the inhibition [1] read?
**A.** 2.36%

**Q.** What about the inhibition [2] of the same molecule?
**A.** 1.34%

**Q.** What about the inhibition [3] of the same molecule?
**A.** 2.94%

**Q.** For `COc1ccc(C2CNCc3c2cc(OC)c(OC)c3Cl)cc1` (centres undefined), which inhibition [1] is on record?
**A.** 4.33%

**Q.** And the inhibition [2]?
**A.** 4.69%

**Q.** And the inhibition [3]?
**A.** -0.73%

**Q.** What does the source list for `CCCc1cc([C@@H](O)[C@@H]2C[C@@H]3CCN2C[C@@H]3CC)c2ccccc2n1`?
**A.** inhibition [1]: -0.67%; inhibition [2]: 3.99%; inhibition [3]: 0.11%

**Q.** How did the inhibition [1] turn out when `S=C(Nc1ccc2c(c1)OCCO2)NC1CCC(CN2CCC(c3c[nH]c4ccccc34)CC2)CC1` (centres undefined) was run?
**A.** 0.68% and -2.92%

**Q.** And the inhibition [2]?
**A.** -3.08% and -1.27%

**Q.** And the inhibition [3]?
**A.** 4.46% and -3.36%

**Q.** Which inhibition [1] does the source give for `CC[C@H]1CN2CC[C@H]1C[C@H]2[C@H](O)c1cc(-c2ccccc2C)nc2ccc(OC)cc12` here?
**A.** 0.33%

**Q.** What about the inhibition [2] of the same molecule?
**A.** 0.37%

**Q.** What about the inhibition [3] of the same molecule?
**A.** -4.71%

**Q.** How did the inhibition [1] turn out when `O=c1c2ccccc2nc(/C=C/c2ccc([N+](=O)[O-])cc2)n1-c1ccccn1` was run?
**A.** 10.9%

**Q.** What about the inhibition [2] of the same molecule?
**A.** 11%

**Q.** And the inhibition [3]?
**A.** 6.71%

**Q.** Which results are given for `CN1CC=C(c2c[nH]c3ccc(-c4ccccc4)cc23)CC1`?
**A.** inhibition [1]: 7.91%; inhibition [2]: 2.99%; inhibition [3]: 5.76%

**Q.** What does the source list for `Cc1cc(O)cc2c(C3CCN(CC4CCN(C(=O)/C=C/c5ccc(Cl)c(Cl)c5)CC4)CC3)c[nH]c12`?
**A.** inhibition [1]: 0.1%; inhibition [2]: -0.37%; inhibition [3]: 0.13%

**Q.** Which results are given for `COc1nc(N)ncc1C(=O)NC1CN2CCC1CC2` (centres undefined)?
**A.** inhibition [1]: 7.43%; inhibition [2]: 6.98%; inhibition [3]: 7.08%

**Q.** `CC(=O)Nc1ccc(OCCN(CC(C)(C)C)c2ccc(C#N)c(C(F)(F)F)c2)c(Cl)c1` was tested. Which inhibition [1] did it give?
**A.** 4.2%

**Q.** And the inhibition [2]?
**A.** 5.82%

**Q.** And the inhibition [3]?
**A.** 3.22%

**Q.** For `CCCCCCCc1cc(O)c2c3c(c(=O)oc2c1)CN(C)CC3`, which inhibition [1] is on record?
**A.** 10.7%

**Q.** And the inhibition [2]?
**A.** 11.3%

**Q.** And the inhibition [3]?
**A.** 10.7%

**Q.** What does the source list for `O=C(NC1CCC(CN2CCC(c3c[nH]c4ccccc34)CC2)CC1)c1csc(-c2cccc(Cl)c2Cl)n1` (centres undefined)?
**A.** inhibition [1]: 5.32%; inhibition [2]: 4.16%; inhibition [3]: 2.71%

**Q.** With `Oc1ccc(Cl)cc1CN1CCC(CCOC(c2ccccc2)c2ccccc2)CC1` as the molecule, how does the inhibition [1] read?
**A.** 9.61%

**Q.** And the inhibition [2]?
**A.** 9.6%

**Q.** What about the inhibition [3] of the same molecule?
**A.** 7.84%
